Screens: PubChem BioAssay, Broad Institute
Many of the other results were omitted from the sample, so hits are more common in it than they were.
NSD2 block: inhibitors of human NSD2 methyltransferase | O96028 | NSD2-SET H3K36me1 DELFIA fluorescence, biochemical | inhibition, % at 12.5 µM | actives 0.07% (n = 44,000) | AID 624260; in the data active means inhibition above about 54%, passing the limit was not always enough;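 further: inhibitors reduce the monomethyl H3K36 fluorescence signal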
Target sequence (O96028 whole entry, looked up): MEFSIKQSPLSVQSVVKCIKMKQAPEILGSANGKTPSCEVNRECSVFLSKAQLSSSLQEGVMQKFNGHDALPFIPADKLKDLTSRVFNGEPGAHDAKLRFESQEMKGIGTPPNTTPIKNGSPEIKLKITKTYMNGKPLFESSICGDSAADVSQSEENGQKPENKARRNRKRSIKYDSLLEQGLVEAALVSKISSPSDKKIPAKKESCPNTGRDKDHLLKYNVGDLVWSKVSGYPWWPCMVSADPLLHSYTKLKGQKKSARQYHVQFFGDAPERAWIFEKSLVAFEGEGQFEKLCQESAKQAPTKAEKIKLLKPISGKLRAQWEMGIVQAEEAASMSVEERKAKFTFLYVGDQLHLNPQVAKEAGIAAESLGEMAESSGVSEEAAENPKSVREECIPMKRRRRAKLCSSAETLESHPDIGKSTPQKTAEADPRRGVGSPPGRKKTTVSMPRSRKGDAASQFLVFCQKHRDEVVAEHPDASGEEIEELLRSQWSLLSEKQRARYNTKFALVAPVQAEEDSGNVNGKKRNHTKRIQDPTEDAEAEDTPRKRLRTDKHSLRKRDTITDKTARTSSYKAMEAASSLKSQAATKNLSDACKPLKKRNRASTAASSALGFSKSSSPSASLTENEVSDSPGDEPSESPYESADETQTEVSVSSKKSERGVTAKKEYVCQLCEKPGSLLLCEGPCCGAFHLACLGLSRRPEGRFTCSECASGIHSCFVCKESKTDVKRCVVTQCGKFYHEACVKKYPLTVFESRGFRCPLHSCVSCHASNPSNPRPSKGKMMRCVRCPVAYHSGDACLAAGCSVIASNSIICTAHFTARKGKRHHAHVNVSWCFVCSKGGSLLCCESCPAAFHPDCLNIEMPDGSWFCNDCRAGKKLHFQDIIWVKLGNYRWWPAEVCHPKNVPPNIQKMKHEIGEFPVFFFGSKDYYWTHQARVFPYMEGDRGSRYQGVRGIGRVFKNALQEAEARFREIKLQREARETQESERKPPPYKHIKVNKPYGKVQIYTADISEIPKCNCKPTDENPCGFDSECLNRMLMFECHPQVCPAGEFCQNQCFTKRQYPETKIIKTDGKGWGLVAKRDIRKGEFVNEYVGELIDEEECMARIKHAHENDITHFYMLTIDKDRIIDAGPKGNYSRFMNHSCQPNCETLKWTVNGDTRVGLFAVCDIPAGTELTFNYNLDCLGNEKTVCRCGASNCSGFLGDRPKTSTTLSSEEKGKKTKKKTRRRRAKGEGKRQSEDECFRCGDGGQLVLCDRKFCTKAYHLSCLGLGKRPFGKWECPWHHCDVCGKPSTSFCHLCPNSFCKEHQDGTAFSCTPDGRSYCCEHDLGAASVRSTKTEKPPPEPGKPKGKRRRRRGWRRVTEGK
Each line names hits and unclear results; the compound was inactive in the other large screens.

Cc1ccc(S(=O)(=O)Nc2ccc3c(c2)CC(=O)N([C@H](C)CO)C[C@@H](C)[C@H](CN(C)C)O3)cc1	none
C[C@H](CO)N1C[C@H](C)[C@H](CN(C)Cc2ccccc2C(=O)O)Oc2cc(-c3ccc(C(=O)N(C)C)cc3)ccc2S1(=O)=O	none
CS(=O)(=O)Nc1ccc2c(c1)[C@@H]1C[C@H](CC(=O)NCc3cccc(F)c3)O[C@@H](CO)[C@@H]1O2	none
C[C@@H]1CN([C@H](C)CO)C(=O)c2c(c3ccccc3n2C)-c2ccccc2CO[C@H]1CN(C)CC1CC1	none
COC(=O)C1=CO[C@@H](O[C@@H]2O[C@H](CO)[C@@H](O)[C@H](O)[C@H]2O)[C@H]2[C@@H]1C=CC21C=C([C@H](C)O)C(=O)O1 (stereo partly specified)	none
COC(=O)C1=CO[C@@H](O[C@@H]2O[C@H](CO)[C@@H](O)[C@H](O)[C@H]2O)[C@@H]2[C@@H](C)[C@@H](O)[C@@H](OC(=O)/C=C/c3ccc(O)c(O)c3)[C@H]12	none
O=C(N/N=C/c1cc(Br)ccc1O)c1ccccn1	none
COc1ccc(CN(C)C[C@@H]2OCCCC[C@@H](C)Oc3ccc(NC(=O)c4ccncc4)cc3C(=O)N([C@H](C)CO)C[C@H]2C)cc1	none
C[C@@H]1CN([C@@H](C)CO)C(=O)c2cc(C#CC3(O)CCCC3)cnc2O[C@H]1CN(C)Cc1ccncc1	none
O=C(Nc1cc(C(F)(F)F)ccc1N1CCc2ccccc2C1)c1ccccc1	none
CC(C)NC(=O)N(C)C[C@@H]1Oc2ccc(NC(=O)Nc3ccc(F)cc3)cc2C(=O)N([C@H](C)CO)C[C@H]1C	none
COCC(=O)Nc1ccc2c(c1)[C@H]1C[C@H](CC(=O)N[C@@H](C)c3ccccc3)O[C@H](CO)[C@H]1O2	none
COC(=O)CCCCCCC(=O)N/N=C/c1cc(Br)ccc1O	none
C[C@@H]1CN([C@H](C)CO)C(=O)Cc2cc(NC(=O)Cc3ccccc3)ccc2O[C@H]1CN(C)Cc1ccc(C(F)(F)F)cc1	none
C[C@@H]1CN([C@H](C)CO)C(=O)c2cc(NC(=O)Cn3cnnn3)ccc2O[C@@H]1CN(C)CC1CCCCC1	none
Cc1ccc(S(=O)(=O)Nc2ccc3c(c2)C(=O)N([C@@H](C)CO)C[C@H](C)[C@H](CN(C)CC2CCCCC2)OCCCC[C@H](C)O3)cc1	none
COc1ccccc1-c1cnc2c(c1)C(=O)N([C@H](C)CO)C[C@H](C)[C@@H](CN(C)Cc1ccc(F)cc1)O2	none
CCN(CC)c1ccc(/C=N/NC(=O)c2ccc(C(=O)NO)cc2)c(O)c1	none
C[C@H](CO)N1C[C@H](C)[C@H](CN(C)Cc2cccc(F)c2)Oc2cc(C#CC3CC3)ccc2S1(=O)=O	none
Cc1noc(C)c1S(=O)(=O)Nc1ccc2c(c1)CC(=O)N([C@H](C)CO)C[C@H](C)[C@@H](CN(C)Cc1ccc3c(c1)OCO3)O2	none
O=C(NO)c1ccc(C(=O)N/N=C/c2ccc(O)c(O)c2O)cc1	NSD2 block 60.5
COc1cc(C2Oc3c(OC)cc(CCCO)cc3C2CO)ccc1O[C@H]1O[C@H](C)[C@@H](O)[C@H](O)[C@@H]1O (stereo partly specified)	NSD2 block 59.1
C[C@@H]1O[C@@H](O[C@@H]2[C@@H](O)[C@H](OC(=O)[C@]34CCC(C)(C)CC3C3=CCC5[C@@]6(C)CC[C@H](OC7OC(CO)C(OC8OCC(O)C(O)C8O)C(O)C7O)C(C)(C)C6CC[C@@]5(C)[C@]3(C)CC4O)O[C@H]2CO)[C@H](O)[C@H](O)[C@H]1O[C@H]1OC[C@](O)(CO)[C@H]1O (stereo partly specified)	none
C[C@H](CO)N1C[C@H](C)[C@@H](CN(C)C)Oc2c(NC(=O)Nc3ccc(C(F)(F)F)cc3)cccc2C1=O	none
C[C@@H]1CCCCO[C@@H](CN(C)C(=O)Nc2ccc(F)cc2)[C@@H](C)CN([C@H](C)CO)C(=O)c2cc(NS(=O)(=O)c3ccc(Cl)cc3)ccc2O1	none
C[C@@H]1O[C@@H](O[C@@H]2[C@@H](O)[C@H](O[C@@H]3[C@@H](O)[C@@H](O)[C@H](O[C@H]4[C@H](OC(=O)[C@]56CCC(C)(C)C[C@H]5C5=CCC7[C@@]8(C)C[C@H](O)[C@H](O[C@@H]9O[C@H](C(=O)O)[C@@H](O)[C@H](O)[C@H]9O)[C@@](C)(CO)C8[C@H](O)C[C@@]7(C)[C@]5(C)C[C@H]6O)O[C@@H](CO)[C@@H]4O)O[C@H]3C)OC[C@H]2O)[C@H](O)[C@H](O)[C@H]1O (stereo partly specified)	NSD2 block 73.9
COc1ccc(C2Oc3c(OC)cc(CCCO)cc3C2CO)cc1OC1OC(CO)C(O)C(O)C1O (stereo unspecified)	none
C[C@@H]1CCCCO[C@H](CN(C)C(=O)Nc2cccc3ccccc23)[C@H](C)CN([C@@H](C)CO)C(=O)c2cc(NC(=O)NC3CCCCC3)ccc2O1	none
COc1ccc(S(=O)(=O)N(C)C[C@@H]2Oc3ccc(NC(=O)NC4CCCCC4)cc3CC(=O)N([C@@H](C)CO)C[C@@H]2C)cc1	none
O=C(NO)c1ccc(C(=O)N/N=C/c2ccc3ccccc3c2)cc1	NSD2 block 61.8
O=C(NO)c1ccc(C(=O)N/N=C/c2ccc(F)cc2)cc1	none
C[C@H]1CN([C@@H](C)CO)C(=O)CCCn2cc(nn2)CO[C@@H]1CN(C)Cc1ccc2c(c1)OCO2	none
C[C@@H]1CCCCO[C@H](CN(C)C(=O)Nc2ccc3c(c2)OCO3)[C@H](C)CN([C@H](C)CO)C(=O)c2cc(NC(=O)Cc3ccccc3)ccc2O1	none
Cc1noc(C)c1NC(=O)N(C)C[C@H]1OCCCC[C@@H](C)Oc2ccc(NS(=O)(=O)c3cn(C)cn3)cc2C(=O)N([C@@H](C)CO)C[C@H]1C	none
CC1OC(O[C@H]2[C@@H](O)C[C@@]3(C)C([C@H](O)C[C@]4(C)C3CC=C3[C@@H]5CC(C)(C)CC[C@]5(C(=O)OC5OC(C)C(OC6OCC(OC7OCC(O)C(OC8OCC(O)C(O)C8O)C7O)C(O)C6O)C(O)C5O)CC[C@]34C)[C@]2(C)CO)C(O)C(OC2OC(CO)C(O)C(O)C2O)C1O (stereo partly specified)	none
COC(=O)C1=CO[C@@H](O[C@@H]2O[C@H](CO)[C@@H](O)[C@H](O)[C@H]2O)[C@H]2[C@@H]1C=CC21C=C([C@H](C)OC(=O)/C=C/c2ccc(O)cc2)C(=O)O1 (stereo partly specified)	NSD2 block 76.1
O=C(NO)c1ccc(C(=O)N/N=C/c2cccc(Oc3ccccc3)c2)cc1	none
C[C@@H]1CN([C@@H](C)CO)C(=O)c2cc(NS(=O)(=O)c3ccc(F)cc3)ccc2O[C@@H]1CN(C)S(C)(=O)=O	none
CC(=O)N(C)C[C@@H]1Oc2ncc(-c3cncnc3)cc2C(=O)N([C@H](C)CO)C[C@@H]1C	none
CC(C)NC(=O)N(C)C[C@@H]1Oc2ncc(C#CC3CCCC3)cc2C(=O)N([C@@H](C)CO)C[C@H]1C	none
COc1cc(C(C)/C=C(/C)CC(=O)O)oc(=O)c1C (stereo unspecified)	none
O=C(NO)c1ccc(C(=O)N/N=C/c2cccc(O)c2O)cc1	none
C[C@@H]1CN([C@@H](C)CO)C(=O)c2cc(NC(=O)Nc3ccc(C(F)(F)F)cc3)ccc2O[C@@H](C)CCCCO[C@@H]1CN(C)Cc1ccccc1	none
C[C@@H]1CN([C@@H](C)CO)C(=O)c2cc(NC(=O)Nc3ccc4c(c3)OCO4)ccc2O[C@H]1CN(C)Cc1ccc2c(c1)OCO2	none
COc1ccc(S(=O)(=O)Nc2cccc3c2O[C@H](CN(C)S(=O)(=O)c2ccccc2)[C@H](C)CN([C@@H](C)CO)C3=O)cc1	none
